NLRP3 yeast inh: blocks the NALP3 inflammasome reconstituted in yeast. Yeast reconstituted NLRP3/ASC/caspase-1, beta-gal luminescence, 24 h. AID 2825. hit rate 0.39% among 330,000. inhibition, % at 10 µM;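 active means inhibition of 50% or more; inactive means inhibition below 50%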;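 further: plate controls were induced DMSO wells for no effect and uninduced yeast grown without galactose for full effect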
tim23-1 inh: growth inhibitors of tim23-1 mutant yeast. S. cerevisiae tim23-1 growth, BacTiter-Glo luminescence, 24 h. inhibition, % at 20 µM. hit rate 1.3% among 330,000;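 active means growth inhibition of the mutant yeast at or above 50%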;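 further: temperature-sensitive mutant grown at 25 °C; plate controls were DMSO-treated mutant yeast for no effect and medium wells lacking yeast for full effect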
PfHsp90 set2: growth inhibition of yeast expressing Plasmodium Hsp90 | S. cerevisiae expressing PfHsp90, BacTiter-Glo ATP, 48 h; yeast lacking PDR1 and PDR3 efflux regulators | inhibition, % at 9.4 µM | hit rate 0.32% among 310,000 | AID 504621;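 active means every replicate shows inhibition above about 80%, whatever the replicate mean, limit read from the data; inconclusive means mean inhibition reaches the set limit but some replicate falls short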;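 further: 0% = DMSO neutral controls and 100% = 20 µM radicicol positive controls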
NALP1 inh: NALP1 inhibition. S. cerevisiae NALP1/ASC/caspase-1 growth, X-gal OD620, 72 h. inhibition, % at 10 µM. hit rate 0.61% among 280,000; in the data active means inhibition mostly above about 24%, no sharp cut-off; inactive means mostly below about 32%
tim10-1 inh: tim10-1 yeast growth inhibition; hit rate 2.2% among 330,000; AID 463190; inhibition, % at 20 µM; S. cerevisiae tim10-1 ts strain growth, BacTiter-Glo, 24 h;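 active means inhibition of at least 40%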;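 further: mutant grown at 25 °C; 0% = DMSO wells with yeast and 100% = wells holding no yeast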
TIM10 inh: TIM10 yeast growth inhibition; S. cerevisiae TIM10 strain growth, BacTiter-Glo luminescence, 24 h; inhibition, % at 10 µM; hit rate 1.4% among 330,000;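 active means inhibition of 40% or more at the single tested concentration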;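 further: wild-type TIM10 isogenic control strain grown at permissive 25 °C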
tim10-1 confirm: tim10-1 yeast growth inhibition, confirmed | hit rate 56% among 7,400 | shares compounds with tim10-1 inh | S. cerevisiae tim10-1 ts strain growth, BacTiter-Glo, 24 h | inhibition, % at 20 µM | AID 463213;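 active means inhibition of yeast growth at or above a set limit in either of two repeat tests at 20 µM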;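 further: tim10-1 mutant grown at permissive 25 °C to find synthetic lethal compounds; 0% = DMSO yeast wells and 100% = medium wells without yeast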
TIM10 conf: confirmation of TIM10 yeast growth inhibitors. shares compounds with TIM10 inh. S. cerevisiae tim10 strain growth, BacTiter-Glo luminescence, 24 h. inhibition, % at 10 µM. hit rate 63% among 4,600;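 active means inhibition of yeast growth at or above a set limit in either of two replicates at 10 µM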;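 further: this counterscreen used the strain with wild-type TIM10; 0% = yeast with DMSO and 100% = medium wells lacking yeast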
Numbers without * were called inactive; ? = inconclusive; . = no result given. The list is not random: actives were taken first. Their share in the collection is about 4.1%.

SMILES | NLRP3 yeast inh | tim23-1 inh | PfHsp90 set2 | NALP1 inh | tim10-1 inh | TIM10 inh | tim10-1 confirm | TIM10 conf
O=C(O/N=C(/c1ccccc1)c1ccncc1)c1cccc(F)c1 | 6.7 | 37.5 | -16.0 | -7.0 | 29.1 | 38.5 | . | .
COc1cc(OC)cc(C(=O)/C=C2\Sc3ccccc3N2C)c1 | 24.7 | 9.8 | -7.9 | 1.6 | 19.6 | 21.3 | . | .
CCn1c(/C=C/c2ccc(O)c(O)c2)nc2ccccc2c1=O | 27.2 | 2.9 | -15.5 | -8.2 | 20.0 | 11.5 | . | .
CCCc1cc(C(N)=O)c(NC(=O)c2cc(C)on2)s1 | -8.7 | 48.0 | 16.1 | 2.8 | 64.2* | 58.3* | 53.8* | 53.6*
CCOc1ccc2nc(SC3CC(=O)N(c4ccc(OC)cc4)C3=O)sc2c1 (centres undefined) | 5.7 | 19.1 | . | 21.2 | 14.2 | 13.6 | . | .
Cn1cc(S(=O)(=O)N2CCCC2)cc1C(=O)O | -8.1 | 0.6 | . | . | -8.5 | 7.9 | . | .
O=C(Nc1nnc(CCc2ccccc2)s1)c1ccco1 | 31.6 | 29.4 | 0.5 | -10.7 | 14.4 | 4.5 | . | .
COC(=O)CN1C(=O)[C@H]2[C@@H](/C=C/c3ccccc3)N3C(=O)CN(Cc4ccccc4)C(=O)[C@@]3(C)[C@H]2C1=O | 15.6 | 12.2 | 21.5 | 10.8 | 4.9 | -7.8 | . | .
CC(NC(=O)COC(=O)c1ccc([N+](=O)[O-])s1)c1ccccc1 (centres undefined) | 13.2 | 10.3 | 3.7 | 41.2 | 18.1 | 20.4 | . | .
CCN(C(=O)c1ccc(N2CC3CC(C2)c2cccc(=O)n2C3)c(NC(=O)c2ccncc2)c1)c1cccc(C)c1 (centres undefined) | -14.8 | 4.5 | 21.1 | 9.7 | 6.4 | 0.0 | . | .
CC1=CC(C)(C)Nc2ccc(OC(=O)c3ccco3)cc21 | 27.6 | 30.3 | 13.9 | 24.0 | 22.9 | 14.1 | . | .
Cc1ccsc1C1Nc2ccccc2-c2nc3ccccc3n21 (centres undefined) | 20.5 | 49.8 | 4.6 | 35.4 | 51.3* | 54.3* | 39.0* | -16.3
C=CCn1c(O)c(N=NC(=S)Nc2ccccc2F)c2ccccc21 | 12.4 | 14.1 | -124.8 | 9.0 | 47.5* | 45.6* | 43.7* | 29.1
Nc1nn2cc(-c3ccccc3)nc2c2ccccc12 | 47.3 | 30.5 | . | 9.9 | 56.5* | 56.3* | 52.8* | 48.8*
COc1ccc(NC(=O)c2cccc3c2C(=O)c2ccc(-c4cnc(OC)nc4)cc2S3(=O)=O)cc1 | 19.7 | -1.7 | -8.1 | . | 21.5 | -2.9 | . | .
O=C(NCCCn1ccnc1)c1ccc(Cl)s1 | -5.9 | 5.2 | -19.3 | 2.2 | -4.9 | 3.9 | . | .
CCOC(=O)Cc1csc(NC(=S)NC(=O)c2ccccc2)n1 | 2.8 | 26.5 | -3.2 | 1.4 | 47.0* | 50.7* | 30.1 | 35.3*
Cc1nc([N+](=O)[O-])c(Br)n1CC(=O)c1ccc2ccccc2c1 | 23.9 | 34.8 | . | 22.9 | 59.2* | 54.3* | 66.7* | 55.0*
CSc1nc(C(C)C)ccc1CNC(=O)CC(C)c1ccccc1 (centres undefined) | 13.8 | 16.6 | -18.1 | 22.2 | -14.8 | 14.6 | . | .
NC(=O)NC(=O)Nc1ccccc1Cl | 0.4 | -3.6 | . | 18.1 | 7.1 | 5.5 | . | .
Cc1noc(NS(=O)(=O)c2ccc(NC(=O)c3cccc(S(=O)(=O)Nc4ccccc4F)c3)cc2)c1C | 21.8 | 6.5 | -6.6 | . | 0.5 | 10.7 | . | .
Cn1c(N)c(C(C[N+](=O)[O-])c2ccccc2Cl)c(=O)n(C)c1=O (centres undefined) | 36.9 | 34.2 | -20.1 | . | 14.1 | 25.9 | . | .
CCn1c2ccccc2c2nnc(SCC(N)=O)nc21 | 16.3 | 5.6 | -21.7 | -3.2 | -5.8 | -5.0 | . | .
Cc1cccc(Cc2c(C)nc3c(C(=O)N4CCN(Cc5ccc6c(c5)OCO6)CC4)cnn3c2C)c1 | 11.5 | 25.3 | 17.7 | -6.0 | 42.2* | 30.8 | 15.7 | .
Cc1cc(C)n(-c2nc(-n3nc(C)cc3C)c3c4c(sc3n2)COC(C)(C)C4)n1 | 13.3 | 42.9 | . | 4.4 | 49.7* | 40.6* | 33.6* | 25.2
SMILES | NLRP3 yeast inh | tim23-1 inh | PfHsp90 set2 | NALP1 inh | tim10-1 inh | TIM10 inh | tim10-1 confirm | TIM10 conf
CCn1nccc1C(=O)Nc1ccc(C(=O)OC(C)C)cc1 | 43.2 | 24.2 | -0.4 | 11.5 | 25.6 | 10.0 | . | .
Cc1c(Cl)cccc1NC(=S)N=Nc1c(O)n(CN2CCOCC2)c2ccccc12 | 36.3 | 39.9 | 106.8* | 10.6 | 59.0* | 53.2* | 48.7* | 30.4*
CCC(=O)Nc1ccc(N2CCCCC2)c(C(=O)Nc2ccccc2C)c1 | 12.6 | 36.1 | 6.3 | 2.1 | 41.4* | 40.4* | 22.4 | 38.5*
N#C/C(=C\c1c[nH]c2ccc(Br)cc12)c1ccccn1 | 20.5 | 47.3 | -4.9 | -3.1 | 48.1* | 19.2 | 35.1* | .
Oc1ccc(/C=N/NC(=S)NC2CC3CCC2C3)cc1 (centres undefined) | -1.0 | 42.5 | -10.0 | 31.4 | 42.4* | 57.5* | 29.7 | 27.2
COc1ccc(NC(=O)C2CCN(c3nc(C)cc(C)n3)CC2)cc1 | -1.8 | 2.8 | . | -9.3 | 14.6 | 9.0 | . | .
COc1ccccc1NC(=O)Cn1ccn(-c2cccc3ccccc23)c(=O)c1=O | 8.2 | -1.6 | 26.4 | . | 7.4 | 1.3 | . | .
CCCn1c(SCC(=O)Nc2cccnc2Cl)n[nH]c1=O | 6.6 | -1.5 | . | . | -9.4 | 4.2 | . | .
COCc1ccccc1C1=CC(=O)C[C@H](c2ccc(F)cc2)C1 | 16.0 | 35.7 | 1.6 | . | 14.3 | -13.2 | . | .
COC(=O)C(=C/C(C)=C/c1cccnc1)C(=O)OC | 42.3 | 42.4 | 35.5 | 0.4 | 50.5* | 49.9* | 41.1* | 46.0*
Nc1ccc2c(c1)C(=O)c1ccccc1-2 | 15.3 | 19.0 | -29.0 | . | 3.2 | 5.0 | . | .
COc1ccc(-c2nncnn2)cc1 | -3.4 | 42.5 | . | 7.9 | 84.1* | 88.8* | 78.8* | 20.9
COc1ccc(CCNC(=O)COC(=O)CSc2ccc([N+](=O)[O-])cc2)cc1OC | 2.0 | 0.7 | 1.7 | . | 7.2 | 7.8 | . | .
CCC1CCCCN1S(=O)(=O)c1ccc(C(=O)N(CCCN(C)C)c2nc3cc4c(cc3s2)OCO4)cc1 (centres undefined) | 9.9 | 34.5 | -8.6 | 27.0 | 46.4* | 49.6* | 34.0* | 32.7*
Cc1nc([N+](=O)[O-])c(Br)n1CC(=O)c1ccc(Br)cc1 | 19.5 | 39.8 | . | -3.3 | 48.1* | 40.0 | 35.0* | 39.6*
CC(C)c1ccc(N2C(=O)CC(Sc3ncn[nH]3)C2=O)cc1 (centres undefined) | 14.6 | 0.2 | -47.7 | 101.3* | 45.6* | 69.3* | 51.9* | 62.5*
